HTT aggregate = qHTS Multiplex Assay to Identify Dual Action Probes in a Cell Model of Huntington: Aggregate Formation (GFP). PC12 HttQ103-GFP aggregates, Acumen cytometry, 40 h. Potency, µM (doses to about 46.1 µM), actives largely listed as inhibitors. actives 1.1% (n = 220,000). AID 1688, 2009; note: nearly all actives have a fitted effect of over 60% in size
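Steps: seed 1500 PC12 HTTQ103-GFP cells/well; add tebufenozide, 100 nM final; add compound titration; add ATPLite reagent; quantify GFP aggregates by laser scanning cytometry.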
TGFb inhibitor = qHTS for Inhibitors of TGF-b | actives 1.2% (n = 410,000) | HepG2 CAGA-GFP TGF-b/SMAD3 reporter, GFP fluorescence, 18 h; TGF-beta stimulated, 500 pg/mL final | Potency, µM (top dose mostly 46.1 µM), most hits filed as inhibitors; note: nearly all actives have a fitted effect of over 65% in size
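HEPG2 CAGA-GFP reporter cells (1000/well, DMEM with 1% FBS) received compounds, then recombinant TGF-beta at 500 pg/mL final for 18 hours at 37 degrees C. Per-cell GFP summed per well was normalised to unstimulated and stimulated DMSO controls before curve fitting.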
HTT ATP protect = qHTS Multiplex Assay to Identify Dual Action Probes in a Cell Model of Huntington: Cytoprotection (ATP). Potency, µM (doses to about 56.4 µM), usual class: activators. actives 0.14% (n = 230,000). PC12 HTT-Q103 induced, cytoprotection, ATP luminescence, 40 h; note: nearly all actives have a fitted effect of over 45% in size
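ATP quantification (ATPlite) reports survival of PC12 cells in which tebufenozide, 100 nM final, switches on Htt exon 1 with 103 glutamines linked to GFP; compounds are titrated.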
S2 tox = Viability Counterscreen for Primary qHTS for Inhibitors of ATXN expression; Potency, µM (highest dose often 56.7 µM), most hits filed as cytotoxic; AID 651635, 2014; S2 cells (HEK-293 line with an ATXN2-luciferase reporter) viability, CellTiter-Fluor protease fluorescence, 24 h; actives 0.49% (n = 400,000); note: nearly all actives have a fitted effect of over 40% in size
ATXN2 expr inh = Primary qHTS for Inhibitors of ATXN expression; AID 1745845, 2022; Potency, µM (highest dose often 57 µM), most hits filed as inhibitors; actives 0.72% (n = 360,000); HEK-293 ATXN2-luciferase reporter, luminescence, 24 h; note: nearly all actives have a fitted effect of over 55% in size
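ATXN2-luciferase reporter cells (luciferase flanked by upstream and downstream ATXN2 gene portions) were treated 24 h at 37 °C with compounds at up to 57 uM. SteadyGlo luminescence gave expression; GF-AFC fluorescence gave viability.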
HepG2 tox = qHTS for Inhibitors of TGF-b: Cytotox Counterscreen | Potency, µM (doses to about 46.1 µM), usual class: cytotoxic | actives 0.76% (n = 410,000) | AID 588856, 2011 | HepG2 CAGA-GFP viability, ATP luminescence, 18 h
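HepG2 CAGA-GFP cells (1000/well, DMEM with 1% FBS) received compound, then TGF-beta at 500 pg/mL final, and were incubated 18 hours at 37 degrees C. Viability was read by CellTiter-Glo luminescence. Media-only wells were set as complete cell-killing and DMSO as no toxicity.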
Hits are given with their value; n = inactive; u = inconclusive; x = no result shown; [ ] = another dose, or the depositor's remark. This is a sample that favours compounds with a hit; in the whole collection about 2.8% have one here. Calls come from the whole dose curve; as a rule, active = well fitted curve in the direction sought with a large enough effect; inconclusive = small, poorly fitted or top-dose-only effect, or another doubt; inactive = no such curve, though single readings can be large; an effect the other way counts as inactive or inconclusive.

SMILES | HTT aggregate | TGFb inhibitor | HTT ATP protect | S2 tox | ATXN2 expr inh | HepG2 tox
COc1ccc(Cl)cc1NC(=O)Nc1cccc([N+](=O)[O-])c1C | n | u | n | u | 20µM | n
Cc1ccc(C(=O)CSc2nnnn2C(C)C)c(C)c1 | n | n | n[10 µM] | n | 7.9µM | n
CNc1c(Cl)cc(/C=C2\C=Cc3ccccc32)cc1Cl | x | n | x | x | x | n
O=C(OCC1(COC(=O)c2cccnc2)CCCC(COC(=O)c2cccnc2)(COC(=O)c2cccnc2)C1O)c1cccnc1 | x | x | x | n | n | x
CCN1CCN(CCCN(Cc2ccco2)C(=S)Nc2ccc(Cl)c(C)c2)CC1 | n | n | n | n | n | 11µM
CCN1CCC(N[C@H]2C[C@@H](C(=O)NC)N(Cc3cccc4ccccc34)C2)CC1 | x | x | x | n | x | x
Cc1nc2ccccc2n1CC(O)COc1ccc(C(=O)O)cc1 (stereo not drawn) | x | n | x | n | n | n
O=C(CO)[C@@H](O)[C@H](O)[C@@H](O)CO | x | x | x | n | n | x
CCCCn1nnc(NC(=O)c2sc3cc(Cl)ccc3c2Cl)n1 | 0.63µM | n | n | n | n | n
O=S1(=O)N[C@H](Cc2ccccc2)COc2cccc(N3CCN(Cc4ccccc4F)CC3)c21 | x | x | x | 18µM | u | x
COC(=O)c1c(N)sc(C(=O)NCCc2ccccc2)c1C | x | n | x | n | 3.55µM | n
O=C(Nc1ccncc1)C1c2ccccc2Oc2ccccc21 | n | n | n[10 µM] | n | n | n
Cc1c(C(=O)N/N=C/c2cccnc2)sc(N)c1C#N | x | 10µM | x | n | n | 6.3µM
N=C1N=C(N)c2cc3ccccc3cc21 | x | x | n | 32µM | 18µM | x
NC(N)=N/N=C/c1ccc(OCc2ccccc2Cl)cc1 | u | u | n | 28µM | 14µM | n
CCN(CC)c1ccc(NC(=O)c2cccc(OC)c2)c(C)c1 | u | n | n | n | n | n
O=C(Nc1ccncc1)C1COc2ccccc2O1 (stereo not drawn) | n | n | n | n | n | n
O=S(=O)(Nc1cccnc1)c1cccc2ccccc12 | x | n | x | x | x | n
CCN(CC)C(=O)[C@H]1C[C@H](CC(=O)NCCCN(C)C)C(=O)N2CCc3c([nH]c4ccc(Cl)cc34)[C@]12C | x | u | x | n | n | n
COc1cc(CCNC2=CC(=O)c3ncccc3C2=O)ccc1O | x | u | x | x | 24µM | 2.5µM
CCCC(=O)c1cc(O)c(O)cc1O | x | x | n | u | n | x
Cc1ccc(Cc2c(-c3ccc(C)cc3)nc3cc(C)ccn23)cc1 | x | u | x | 32µM | u | n
CC(=O)OCC(=O)Nc1cc(C#N)cc(NC(=O)COC(C)=O)c1Cl | x | x | x | n | n | x
Cc1nc2sc(C(N)=O)c(N)c2c2c1CCCC2 | 1.8µM | u | n[10 µM] | n | n | 20µM
COc1ccc(N(C(=O)CCl)C(C(=O)NCCc2ccccc2)c2cccs2)cc1 (stereo not drawn) | 2.24µM | u | n[10 µM] | 12.6µM | 28.2µM | 15.8µM
SMILES | HTT aggregate | TGFb inhibitor | HTT ATP protect | S2 tox | ATXN2 expr inh | HepG2 tox
Cc1cccc2sc(NC(=O)CCNS(=O)(=O)c3cccc4nonc34)nc12 | n | u | n | n | n | 20µM
c1ccc2c[n+](CCCC[n+]3ccc4ccccc4c3)ccc2c1 | x | x | n[10 µM] | x | x | x
Cc1cccc(-n2ncc(C(=O)N3CCN(C4CCCCC4)CC3)c2C2CCN(C(=O)OC(C)(C)C)CC2)c1 | x | 8.91µM | x | x | x | n
CC(C)=CCCC(C)=CCCC(C)=CCCC(C)=CCCC(C)=CCCC(C)=CCCC(C)=CCCC(C)=CCCC(C)=CCO | x | x | x | x | n | x
CN(C)c1ccc(/C=C/c2ccnc3ccc(I)cc23)cc1 | x | n | x | x | x | n
Cc1nn(C)c(Cl)c1CN1CCOc2ccc(CN3CCC(Oc4cccnc4)CC3)cc2C1 | x | x | x | n | x | x
FC(F)(F)c1cccc(NC(=S)N(CCCN2CCCC2)Cc2cccn2Cc2ccc(Cl)cc2)c1 | u | u | n | 28µM | 16µM | 13µM
Cc1ccc(NC(=S)N(CCCN2CCCC2)Cc2cccn2Cc2ccc(Cl)cc2)cc1C | u | 18µM | n | n | n | 11µM
CCN(CC)CCNC(=O)c1nn(-c2ccc(Cl)cc2)c2c1CCc1cc(OC)ccc1-2 | x | u | x | u | u | 14µM
Cc1cc(Oc2ccccc2)nc(NCc2ccccc2)n1 | n | n | n | u | n | n
COc1ccccc1-c1nc2cc(C(=O)NC[C@H]3CCc4ccccc4O3)cc(NC(C)=O)c2n1C | x | x | x | n | x | x
NC1=Nc2cccc3cccc1c23 | u | n | n | x | u | n
O[C@H]1C[C@H](c2ccccc2)N(Cc2cccs2)C[C@@H]1n1cc(-c2ccc(F)cc2)nn1 | x | u | x | 32µM | 16µM | 11µM
O=C(O)c1cccc(Nc2ccc([N+](=O)[O-])c3nonc23)c1 | x | n | x | 16µM | n | n
CCCCN(CCCC)c1ccc(Cn2ccc3ccccc32)cc1 | x | 17.8µM | x | x | x | n
CCN1/C(=C/c2ccc3cc(C)cc(C)c3[n+]2CC)Sc2cc(C)ccc21 | u | n | n[10 µM] | u | u | n
COc1ccc(C2CC(c3cccc(F)c3)=NN2c2ccc(S(N)(=O)=O)cc2)cc1 (stereo not drawn) | x | 11µM | x | x | u | n
CCOc1ccc(/C=C2\SC(=S)N(NS(=O)(=O)c3ccccc3)C2=O)cc1OC | n[9.22 µM] | n | n[10 µM] | n | x | n
CCc1ccc(S(=O)(=O)Nc2cc(SCC(=O)O)c(O)c3ccccc23)cc1 | n[9.22 µM] | u | u | n | x | 18µM
Clc1ccc(-c2cn3nc4c(nc3n2)CCCC4)cc1 | n | n | n | x | 14µM | n
O=C(NCc1ccc(F)c(F)c1)c1cccc2c(-c3cccnc3)coc12 | x | n | x | u | n | n
O=C(C[N+]12CN3CN(CN(C3)C1)C2)c1ccc(Br)cc1 | x | n | x | x | x | n
CN(C)c1ccc(Nc2nc(N)c3ccccc3n2)cc1 | x | n | x | n | 5µM | 13µM
CCN1/C(=C2\SC(=S)N(Cc3ccccc3)C2=O)Sc2ccccc21 | n | n | n[10 µM] | n | n | n
O=C(NNC(=O)c1cc2cc(Br)ccc2oc1=O)c1ccc(O)cc1O | 35µM | u | u | x | u | n
C[C@H]1Cc2c(-c3ccccc3)nc3c(c2CO1)CN(C(=O)NCc1ccco1)CC3 | x | x | n[10 µM] | x | x | x
CCC1=NN(C(=O)c2ccccc2O)C(O)(c2ccccc2)C1 (stereo not drawn) | x | 13µM | x | x | n | 14µM
